Compound activity as filed in PubChem BioAssay.
aSyn yeast inh: qHTS of alpha-syn Inhibitors; Yeast expressing alpha-synuclein, growth rescue, BacTiter-Glo, 24 h; Potency, µM (series often up to 46.1 µM), without a hit: at the top dose growth rescue (activation), hits mostly activators; 370,000 tested, 0.14% active; AID 652106, 2013; also: % of control where 0% means no effect; nearly all actives have a fitted effect of over 65% in size
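Readout is rescue of growth in alpha-synuclein-expressing yeast, so inhibitors of toxicity appear as activators. Growth after 24 hr at 30 deg C in galactose medium is quantified by luminescence.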
Abeta rescue: qHTS for compounds that reverse cellular toxicity of Amyloid beta (A-beta) peptide in yeast: Primary Screen. yeast expressing A-beta42, growth rescue, OD600, 48 h; response scale: 0% DMSO, 100% iron-clioquinol control. Potency, µM (top dose mostly 46.1 µM), actives largely listed as activators. 410,000 tested, 0.063% active. AID 1347071, 2019; also: nearly all actives have a fitted effect of over 55% in size
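Growth rescue measured by 600 nm absorbance after 48 h yeast culture at 30 C with compound. Values normalized between DMSO and an equimolar ferric chloride plus clioquinol control.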
FUS yeast rescue: qHTS for Suppressors of FUS Proteinopathy: Primary screen using FUS-linked yeast assay; S. cerevisiae FUS-expressing, growth rescue, OD600, 24 h; Potency, µM (series often up to 76.6 µM), most hits filed as activators; 390,000 tested, 0.24% active; AID 1347120, 2019;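 also: plate controls were DMSO vehicle for no effect and reference control for full effect; nearly all actives have a fitted effect of over 55% in size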
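Quantitative HTS measuring growth restoration of FUS-toxic yeast. Galactose-induced cells (OD 0.005) were exposed 24hr at 30C to compounds at several concentrations, then absorbance at 600 nm was recorded.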
TDP43 rescue: qHTS of TDP-43 Inhibitors. Potency, µM (highest dose often 46.1 µM), without a hit: at the highest dose growth rescue (activation), usual class: activators. 410,000 tested, 1.8% active. TDP-43 expressing yeast growth rescue, BacTiter-Glo, 24 h. AID 652104, 2013; also: % of control where 0% means no effect; nearly all actives have a fitted effect of over 50% in size
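In this qHTS, compounds that restore growth of yeast expressing TDP-43 appear as activators. Cells (OD600=0.02, galactose medium, raffinose-pregrown) are incubated with compound 24 hr at 30 deg C and growth is quantified by BacTiter-Glo.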
The depositor's hits bear a star; i = inactive; ? = inconclusive; nt = no result shown. Hits are enriched below; roughly 2.1% of the tested compounds scored in any of these assays. Calls follow the shape of the dose curve; as a rule, active = well fitted curve in the direction sought with a large enough effect; inconclusive = small, poorly fitted or top-dose-only effect, or another doubt; inactive = no such curve, though single readings can be large; an effect the other way counts as inactive or inconclusive. Potency is read from the fitted curve at half-maximal effect.

SMILES	aSyn yeast inh	Abeta rescue	FUS yeast rescue	TDP43 rescue
Cc1ccccc1OCCC(=O)Nc1ccc(F)c(Cl)c1	-5%	i	i	14µM*
Cn1ccsc1=NC(=O)c1ccc(Cl)cc1	-6%	i	i	11µM*
O=C(C[n+]1ccccc1Br)c1ccc2c(c1)CCCC2	-1%	nt	nt	nt
COc1ccccc1-c1nn(CCC(=O)Nc2ccc(C)cc2)c2nc(C)cc(C)c12	?	i	i	35µM*
Cc1cccc(CNC(=O)C2CCN(S(=O)(=O)c3ccc4c(c3)CCCN4C(=O)C3CCC3)CC2)c1	nt	i	28µM*	3%
Cc1cc(C)nc(SCC2COc3ccccc3O2)n1 (stereo not given)	9%	i	i	14µM*
CC1=CC(O)=NS(=O)(=O)O1	-3%	nt	nt	nt
COc1cccc(NC(=O)COC(=O)c2nc(Cl)ccc2Cl)c1	8%	i	i	16µM*
COC(=O)c1cn(CCOc2ccccc2OC)c2ccccc12	15%	i	i	?
CCOC(=O)C1CCN(C(=O)c2cc3cc(Cl)ccc3[nH]2)CC1	1%	i	i	16µM*
CN1CCN(S(=O)(=O)c2ccc3ccccc3c2)CC1	4%	i	i	19%
CCOc1ccccc1CNC(=O)CCc1cn(Cc2ccc(Cl)cc2)c2ccccc12	nt	i	i	22%
COc1cc(C=NNC(=O)CN2CCN(Cc3ccc(C)cc3)CC2)cc(OC)c1O	nt	nt	i	nt
CCOC(=O)[C@H]1[C@H]2COc3ccc(Br)cc3[C@@H]2N2C(=O)N(c3ccccc3)C(=O)[C@@]12C	1%	i	?	16%
C=CCOc1c(Br)cc(CNc2ccc(NC(=O)C(C)C)c(OC)c2)cc1OCC	10%	i	14µM*	10%
O=C(Nc1ccc(N2CCN(C(=O)c3cccs3)CC2)cc1)c1ccc(Br)o1	9%	i	i	25µM*
COc1ccc(NC(=S)NC(=O)Cc2ccccc2)cc1	1%	?	i	?
Cc1ccc(Cl)cc1NC(=O)Nc1nnc(N(C)Cc2ccccc2)s1	nt	i	i	4%
CCC(O)c1cc2c(cc1NC(=O)c1cccc(Br)c1)OCCO2 (stereo not given)	8%	i	i	13µM*
Cc1ccc(S(=O)(=O)NCCc2ccc(S(N)(=O)=O)cc2)cc1	nt	i	i	-13%
COc1ccc(Oc2ncnc3sccc23)cc1	-6%	i	i	?
O=S(=O)(Oc1ccc(C(=S)N2CCOCC2)cc1)c1ccc(Cl)cc1	3%	i	i	18µM*
CCCCC(=O)NNC(=S)NC(=O)c1ccc(C)cc1	3.5µM*	i	i	-75%
COc1ccc(C(=O)NCCn2cc(SCC(=O)Nc3ccc4c(c3)OCCO4)c3ccccc32)cc1	nt	i	?	3%
O=C(NCCc1ccccc1)c1ccc(-c2ccccc2C(F)(F)F)o1	-4%	i	i	22%
SMILES	aSyn yeast inh	Abeta rescue	FUS yeast rescue	TDP43 rescue
COc1ccccc1CNc1ncnc2c1cnn2-c1ccc(C)cc1	nt	i	i	35µM*
CC(C)(C)c1cc(NS(=O)(=O)c2ccc3c(c2)OCCO3)on1	-2%	?	i	13µM*
O=C(C1CCN(S(=O)(=O)c2ccccc2)CC1)N1CCc2ccccc21	0%	i	i	20%
CCC(C(=O)Nc1nc(C)cs1)c1ccccc1 (stereo not given)	5%	i	i	?
COc1ccc(C2(c3ccc(OC)cc3)NC(=O)N(CC(=O)NC3(C#N)CCCC3)C2=O)cc1	0%	i	nt	6%
COc1ccccc1NC(=O)CSc1nnc(C2CCCCC2)o1	5%	?	i	18µM*
Cc1ccc(N2C(=O)C3C4C=CC(CNC(=S)Nc5ccc(Cl)cc5)(O4)C3C2=O)cc1 (stereo not given)	-35%	i	nt	14µM*
CC(=O)Nc1ccc(NC(=O)C2Cc3ccccc3N2C(=O)c2ccccc2)cc1 (stereo not given)	nt	i	i	0%
COc1cc2c(cc1OC)CN(c1nc(-c3cccnc3)nc3ccccc13)CC2	3%	i	i	14µM*
